Reference: the supplement of paper PMC9950053
Counter-ions that a name gives are not always drawn.

What follows are compounds tested on Danio rerio larvae (5 dpf) (assay: 1-h baseline activity (% time moving, periods 1-6) minus DMSO control (percentage points); higher = more locomotor activity than DMSO larvae). Settings: 10 µM; exposure time: 3 h pre-incubation + 3 h imaging.
Protocol: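 Wild-type 5 dpf zebrafish larvae (n=48 per drug, 96-well plates, 28.5 °C) were exposed to Tocris FDA-approved library compounds at 10 µM (0.1% DMSO) for 3 h before and 3 h during imaging. Images were taken every 6 s during visual (moving coloured lines) and acoustic stimuli, and larvae were tracked with the DeepLabCut-based Z-LaP Tracker. Each behavioural measure is the treated-group mean minus the DMSO vehicle control mean (n=844), in percentage points. This mapping covers compounds with 4-character plate codes.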

| Compound | 1-h baseline activity |
| --- | --- |
| O=c1[nH]c(=O)n([C@H]2C[C@H](O)[C@@H](CO)O2)cc1C(F)(F)F [Trifluorothymidine] | 0.518 |
| O=C1CCc2cc(OCCCCc3nnnn3C3CCCCC3)ccc2N1 [Cilostazol] | 10 |
| COc1ccc(C[C@@H](C)NC[C@H](O)c2ccc(O)c(NC=O)c2)cc1 [Arformoterol tartrate] | 41.7 |
| CC(C)n1c(/C=C/C(O)CC(O)CC(=O)O)c(-c2ccc(F)cc2)c2ccccc21 (stereo not given) [Fluvastatin sodium] | -0.765 |
| CC(CCc1ccc(O)cc1)NCCc1ccc(O)c(O)c1 (stereo not given) [Dobutamine hydrochloride] | -2.47 |
| C[C@@H](O[C@H]1OCCN(Cc2n[nH]c(=O)[nH]2)[C@H]1c1ccc(F)cc1)c1cc(C(F)(F)F)cc(C(F)(F)F)c1 [Aprepitant] | -8.77 |
| OCCOCCN1CCN(C2=Nc3ccccc3Sc3ccccc32)CC1 [Quetiapine hemifumarate] | 9.62 |
| Nc1ccn([C@@H]2O[C@H](CO)[C@@H](O)C2(F)F)c(=O)n1 [Gemcitabine hydrochloride] | -7.23 |
| COc1cc2nc(N3CCN(C(=O)c4ccco4)CC3)nc(N)c2cc1OC [Prazosin hydrochloride] | -4.14 |
| Cc1cccc(CN2CCN(C(c3ccccc3)c3ccc(Cl)cc3)CC2)c1 (stereo not given) [Meclizine dihydrochloride] | 20.8 |
| CCCc1nc(C(C)(C)O)c(C(=O)O)n1Cc1ccc(-c2ccccc2-c2nnn[nH]2)cc1 [Olmesartan] | 10.4 |
| Nc1nc(F)nc2c1ncn2[C@@H]1O[C@H](CO)[C@@H](O)[C@@H]1O [Fludarabine] | 4.33 |
| CCC(C)(C)C(=O)O[C@H]1C[C@@H](C)C=C2C=C[C@H](C)[C@H](CC[C@@H]3C[C@@H](O)CC(=O)O3)[C@H]21 [Simvastatin] | 6.15 |
| C=C1[C@H](CO)[C@@H](O)C[C@@H]1n1cnc2c(=O)[nH]c(N)nc21 [Entecavir] | -2.24 |
| Cc1ccc(NC(=O)c2ccc(CN3CCN(C)CC3)cc2)cc1Nc1nccc(-c2cccnc2)n1 [Imatinib mesylate] | -13.5 |
| CC(=O)O[C@H]1C(=O)[C@@]2(C)[C@H]([C@H](OC(=O)c3ccccc3)[C@]3(O)C[C@H](OC(=O)[C@H](O)[C@@H](NC(=O)c4ccccc4)c4ccccc4)C(C)=C1C3(C)C)[C@]1(OC(C)=O)CO[C@@H]1C[C@@H]2O [Taxol] | 1.47 |
| CCOc1cc(CC(=O)N[C@@H](CC(C)C)c2ccccc2N2CCCCC2)ccc1C(=O)O [Repaglinide] | 4.99 |
| CCCCNc1cc(C(=O)O)cc(S(N)(=O)=O)c1Oc1ccccc1 [Bumetanide] | 3 |
| COc1cc(Nc2c(C#N)cnc3cc(OCCCN4CCN(C)CC4)c(OC)cc23)c(Cl)cc1Cl [Bosutinib] | -17.1 |
| COc1ccc([C@@H]2Sc3ccccc3N(CCN(C)C)C(=O)[C@@H]2OC(C)=O)cc1 [Diltiazem hydrochloride] | -4.8 |

| Compound | 1-h baseline activity |
| --- | --- |
| CCOC(=O)N1CCC(=C2c3ccc(Cl)cc3CCc3cccnc32)CC1 [Loratidine] | -19.4 |
| CC(C)N(CCCCOCC(=O)NS(C)(=O)=O)c1cnc(-c2ccccc2)c(-c2ccccc2)n1 [Selexipag] | 1.65 |
| CCOc1nc2cccc(C(=O)O)c2n1Cc1ccc(-c2ccccc2-c2nnn[nH]2)cc1 [Candesartan] | 2.98 |
| CCCCc1nc(Cl)c(CO)n1Cc1ccc(-c2ccccc2-c2nnn[nH]2)cc1 [Losartan potassium] | 10.3 |
| CC/C(=C(\c1ccccc1)c1ccc(OCCN(C)C)cc1)c1ccccc1 [Tamoxifen citrate] | 26.3 |
| Cc1ccccc1C(=O)Nc1ccc(C(=O)N2CCCC(O)c3cc(Cl)ccc32)c(C)c1 (stereo not given) [Tolvaptan] | 0.214 |
| N#Cc1ccc(C(c2ccc(C#N)cc2)n2cncn2)cc1 [Letrozole] | -4.77 |
| CC[C@H](C)C(=O)O[C@H]1C[C@@H](C)C=C2C=C[C@H](C)[C@H](CC[C@@H]3C[C@@H](O)CC(=O)O3)[C@H]21 [Lovastatin] | -3.77 |
| CN(CCOc1ccc(NS(C)(=O)=O)cc1)CCc1ccc(NS(C)(=O)=O)cc1 [Dofetilide] | -0.169 |
| CN(C)CCc1c[nH]c2ccc(Cn3cncn3)cc12 [Rizatriptan benzoate] | -3.79 |
| CC(C)(C(=O)c1cccnc1)c1cccnc1 [Metyrapone] | -9.17 |
| Nc1ncn([C@@H]2O[C@H](CO)[C@@H](O)[C@H]2O)c(=O)n1 [5-Azacytidine] | 2.7 |
| COc1c(C)c2c(c(O)c1C/C=C(\C)CCC(=O)OCCN1CCOCC1)C(=O)OC2 [Mycophenolate mofetil] | -3.96 |
| C[C@H]1C[C@@H]2[C@H]([C@@H](O)C[C@@]3(C)[C@H]2CC[C@]3(O)C(=O)CO)[C@@]2(C)C=CC(=O)C=C12 [Methylprednisolone] | -0.716 |
| CC(C)Nc1cccnc1N1CCN(C(=O)c2cc3cc(NS(C)(=O)=O)ccc3[nH]2)CC1 [Delavirdine mesylate] | -4.01 |
| O=C(Nc1c(Cl)cncc1Cl)c1ccc(OC(F)F)c(OCC2CC2)c1 [Roflumilast] | -15.9 |
| O=C(NCC1CCCCN1)c1cc(OCC(F)(F)F)ccc1OCC(F)(F)F (stereo not given) [Flecainide acetate] | -0.107 |
| CN(C)CC/C=C1/c2ccccc2COc2ccc(CC(=O)O)cc21 [Olopatadine hydrochloride] | -0.564 |
| CCOC(=O)c1ncn2c1CN(C)C(=O)c1cc(F)ccc1-2 [Flumazenil] | 1.03 |
| CCN(Cc1ccncc1)C(=O)C(CO)c1ccccc1 (stereo not given) [Tropicamide] | -5.81 |
